Results as given in PubChem BioAssay (Tox21).
Where “and” joins values, the source holds several entries; their conditions need not be identical. Identical values can stand only once. Results filed as inconclusive are left out. A structure can be active in one record and inactive in another. Calls of active or inactive are those of the source. Unless noted, calls follow the shape of the dose curve; as a rule, active = well fitted curve in the direction sought with a large enough effect in the repeat runs; inconclusive = weak or mixed curves; inactive = no such curve, though single readings can be large; an effect the other way counts as inactive or inconclusive.

Legend:
[1] = A CellTox Green Cytotoxicity Assay to monitor cytotoxicity in HepG2 cells - 8 hour (AID 1224890); also: nearly all actives have a fitted effect of over 45% in size; also: potency is read from the fitted curve at half-maximal effect
Method in brief: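 Using 1536-well format, dye-containing HepG2 suspension was seeded, allowed 5 h at 37 C/5% CO2, dosed by pintool with compounds, positive and negative controls, and imaged for fluorescence across 40 h.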

[2] = qHTS assay to identify small molecule antagonists of the estrogen receptor alpha (ER-alpha) signaling pathway using the BG1 cell line in the presence of 0.1 nM 17-beta-estradiol - cell viability counter screen (AID 1259241); also: nearly all actives have a fitted effect of over 40% in size
Method in brief: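 VM7Luc4E2, 4,000 cells/well, phenol red-free medium + 10% charcoal-stripped FBS; 24 hr plating; cpd + 0.1 nM E2 final, 22 hr 37C/5% CO2; CellTiter-Fluor 30 min, fluorescence.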

[3] = qHTS assay to identify small molecule antagonists of the androgen receptor (AR) signaling pathway using the MDA cell line in the presence of 0.5 nM R1881 - cell viability counter screen (AID 1259242); also: nearly all actives have a fitted effect of over 45% in size
Method in brief: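 Viability of MDA-kb2 cells was multiplexed with the luciferase AR readout; after 16 hr with compounds and R1881 at 0.5 nM final, CellTiter-Fluor fluorescence was recorded.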

[4] = qHTS assay to identify small molecule phospholipidosis (PLD) inducers (AID 1259344; active = well fitted curve in the direction sought with a large enough effect; an effect the other way counts as inactive or inconclusive)
Method in brief: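 HepG2 cells, 900/well, treated with compound plus LipidTOX Red for 24 h at 37 C; amiodarone positive and DMSO negative controls. Fixed with paraformaldehyde/Hoechst, then high-content imaging scored LipidTOX pit count and integrated intensity per well and per cell.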

[5] = qHTS assay to identify small molecule HDAC inhibitors (AID 1259364); also: potency is read from the fitted curve at half-maximal effect;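 also: wild-type HCT-116 cells with endogenous class I/II HDAC activity; nearly all actives have a fitted effect of over 45% in size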
Method in brief: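 Read-out: luminescence of HDAC-Glo I/II reagent, 30 min RT, reflecting class I/II deacetylase activity in whole HCT-116 cells pre-exposed 2 h to DMSO-dissolved compounds.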

[6] = qHTS assay to identify small molecule HDAC inhibitors - cell viability counter screen (AID 1259365); also: series mostly up to about 92 µM; nearly all actives have a fitted effect of over 50% in size
Method in brief: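 Luminescence from CellTiter-Glo, developed 30min at room temperature, reports viability of wild-type HCT-116 cells treated 2hr with compounds at 37 C and 5% CO2 after overnight plating.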

[7] = qHTS assay to identify small molecule agonists of the sonic hedgehog signaling (Shh) pathway - cell viability counter screen (AID 1259366); also: nearly all actives have a fitted effect of over 50% in size; also: potency is read from the fitted curve at half-maximal effect
Method in brief: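 Cytotoxicity counter screen run in the same wells as the Shh reporter assay. NIH/3T3 cells carrying a Gli1 response element–driven luciferase were treated with DMSO-dissolved compounds for 24hr, and live-cell protease activity was measured with CellTiter-Fluor.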

[8] = qHTS assay to identify small molecule antagonists of the sonic hedgehog signaling (Shh) pathway - cell viability counter screen (AID 1259367); also: nearly all actives have a fitted effect of over 55% in size; also: potency is read from the fitted curve at half-maximal effect
Method in brief: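 NIH/3T3-derived Gli1-Luc reporter cells, 2,000/well, plated 4 hr before compound addition, then stimulated with conditioned medium for 24 hr at 37C. Viability measured in the same wells by CellTiter-Fluor fluorescence, reagent added at 23 hr for 1 hr.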

[9] = target: Estrogen receptor (Homo sapiens) (UniProt P03372); test: qHTS assay to identify small molecule antagonists of the estrogen receptor alpha (ER-alpha) signaling pathway using the BG1 cell line in the presence of 0.1 nM 17-beta-estradiol (AID 1259244); also: nearly all actives have a fitted effect of over 50% in size
Sequence of Estrogen receptor (Homo sapiens) (P03372 whole entry, looked up): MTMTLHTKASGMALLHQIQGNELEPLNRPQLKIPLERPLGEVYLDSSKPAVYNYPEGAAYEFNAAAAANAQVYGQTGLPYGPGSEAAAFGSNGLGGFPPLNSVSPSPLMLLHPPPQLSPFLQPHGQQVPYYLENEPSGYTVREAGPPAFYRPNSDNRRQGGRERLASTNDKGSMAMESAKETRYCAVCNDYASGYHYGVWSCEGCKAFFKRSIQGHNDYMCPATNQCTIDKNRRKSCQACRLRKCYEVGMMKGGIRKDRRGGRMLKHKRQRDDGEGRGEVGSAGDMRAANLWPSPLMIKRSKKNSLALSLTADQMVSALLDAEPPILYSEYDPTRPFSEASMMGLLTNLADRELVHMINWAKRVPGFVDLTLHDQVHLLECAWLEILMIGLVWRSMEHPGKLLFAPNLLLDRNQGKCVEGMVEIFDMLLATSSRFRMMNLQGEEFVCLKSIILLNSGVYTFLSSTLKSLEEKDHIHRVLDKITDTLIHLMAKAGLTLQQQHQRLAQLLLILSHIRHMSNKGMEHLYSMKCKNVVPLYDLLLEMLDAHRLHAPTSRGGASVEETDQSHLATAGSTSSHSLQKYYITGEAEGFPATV
Method in brief: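 Estradiol at 0.1 nM (final) stimulates the endogenous ER-alpha of VM7Luc4E2 cells carrying an ERE-driven luciferase; compounds are co-incubated 22 h at 37C and luciferase output quantified by luminescence.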

[10] = target: Androgen receptor (Homo sapiens) (UniProt P10275); test: qHTS assay to identify small molecule antagonists of the androgen receptor (AR) signaling pathway using the MDA cell line in the presence of 0.5 nM R1881 (AID 1259243); also: nearly all actives have a fitted effect of over 50% in size; also: potency is read from the fitted curve at half-maximal effect
Sequence of Androgen receptor (Homo sapiens) (P10275 whole entry, looked up): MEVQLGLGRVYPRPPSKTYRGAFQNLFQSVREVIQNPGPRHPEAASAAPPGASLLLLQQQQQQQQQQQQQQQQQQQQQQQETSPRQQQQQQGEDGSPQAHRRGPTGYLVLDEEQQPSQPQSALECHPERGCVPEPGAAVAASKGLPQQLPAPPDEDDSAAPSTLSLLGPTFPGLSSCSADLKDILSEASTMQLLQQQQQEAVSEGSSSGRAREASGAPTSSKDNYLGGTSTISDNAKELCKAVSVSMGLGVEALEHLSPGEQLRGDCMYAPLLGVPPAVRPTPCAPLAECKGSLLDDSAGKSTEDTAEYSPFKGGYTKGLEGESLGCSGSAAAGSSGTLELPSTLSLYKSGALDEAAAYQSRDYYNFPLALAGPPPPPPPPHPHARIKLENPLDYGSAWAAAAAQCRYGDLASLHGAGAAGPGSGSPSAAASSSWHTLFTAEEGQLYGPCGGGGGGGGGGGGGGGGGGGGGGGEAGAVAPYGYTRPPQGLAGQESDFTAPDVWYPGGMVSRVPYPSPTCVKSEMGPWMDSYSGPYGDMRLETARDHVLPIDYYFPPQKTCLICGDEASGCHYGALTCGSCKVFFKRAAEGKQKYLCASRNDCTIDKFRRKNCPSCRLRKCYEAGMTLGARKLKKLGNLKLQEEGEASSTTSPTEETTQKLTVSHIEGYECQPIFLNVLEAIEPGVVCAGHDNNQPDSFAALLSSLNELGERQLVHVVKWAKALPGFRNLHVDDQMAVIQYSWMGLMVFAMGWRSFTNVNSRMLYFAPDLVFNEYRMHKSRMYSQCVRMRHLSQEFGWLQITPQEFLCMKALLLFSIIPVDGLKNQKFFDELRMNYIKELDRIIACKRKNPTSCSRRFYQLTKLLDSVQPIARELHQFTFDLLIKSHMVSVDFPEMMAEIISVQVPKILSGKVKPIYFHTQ
Method in brief: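 Reporter cells cultured without CO2 receive test chemicals, then 0.5 nM R1881 final; after 16 hr at 37C, ONE-Glo is added and light output recorded.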

Measured: Potency

COCCc1ccc(OCC(O)CNC(C)C)cc1 (centres undefined)
not listed: [9] | [10]
inactive: all other assays above

CC[N+](C)(C)c1cccc(O)c1
not listed: [9] | [10]
inactive: all other assays above

Cc1c(O)cccc1O
not listed: [4] | [10]
inactive: all other assays above

C/C=C(\C)C#N
not listed: [4] | [9] | [10]
inactive: all other assays above

O=c1n(CCO)c(=O)n(CCO)c(=O)n1CCO
inactive and 54.5 µM (active): [8]
inactive and 38.9 µM (active): [1]
not listed: [4] | [10]
inactive: all other assays above

O=C1CCCC(=O)C1
inactive: [1] | [2] | [5] | [6] | [7] | [8]

CN(C)CCCSc1ccccc1NC(=O)/C=C/c1ccccc1
active: [1] 19 µM | [5] 8.41 µM
not listed: [2] | [10]
inactive: all other assays above

C=CCOCC(CC)(CO)COCC=C
not listed: [4] | [9] | [10]
inactive: all other assays above

Cc1ccc(Cl)cc1Cl
not listed: [3] | [4] | [10]
inactive: all other assays above

NC(=O)c1ccc([N+](=O)[O-])cc1
not listed: [4] | [9] | [10]
inactive: all other assays above

O=C1NC(=O)[C@@]2(CCOc3ccc(F)cc32)N1
not listed: [3] | [10]
inactive: all other assays above

CCc1ccc(O)c(OC)c1
not listed: [4] | [9] | [10]
inactive: all other assays above

CC(=O)OC/C=C(\C)CC/C=C(\C)CCC=C(C)C
not listed: [3] | [4] | [10]
inactive: all other assays above

CCn1nc(C(=O)O)c(=O)c2cc3c(cc21)OCO3
not listed: [2]
inactive: all other assays above

CC(=O)N(CC(O)CO)c1c(I)c(C(=O)NCCO)c(I)c(C(=O)NCC(O)CO)c1I (centres undefined)
not listed: [3] | [9] | [10]
inactive: all other assays above

NC(=O)c1cn(Cc2c(F)cccc2F)nn1
not listed: [3] | [9] | [10]
inactive: all other assays above

CC(C)=CCCC(C)CC(=O)O (centres undefined)
inactive: [1] | [2] | [5] | [6] | [7] | [8]

CN(C)CCCNCCCN(C)C
not listed: [3] | [4] | [10]
inactive: all other assays above

O=C1CC2CC1C1CCCC21 (centres undefined)
not listed: [2] | [4]
inactive: all other assays above

O=Cc1cccc([N+](=O)[O-])c1
not listed: [3] | [4] | [10]
inactive: all other assays above

CC(C)(c1ccc(O)cc1)c1ccc(O)cc1
active: [10] 9.58 µM and 6.98 µM
inactive: [1] | [3] | [4] | [5] | [6]
inactive and 12.4 µM (active): [7]
